Source: PubChem BioAssay (National Center for Advancing Translational Sciences (NCATS))
Sampled rows, rich in hits. Any-hit rate of the full collection: about 21%.
TDP1 cell CPT – growth inhibition of DT40 Tdp1-/-;hTDP1 cells with camptothecin (screen for TDP1 inhibitors); chicken DT40 Tdp1-/-;hTDP1 cells + 20 nM CPT, ATP luminescence, 48 h; Potency, µM (titrated, usually from 46.2 µM), most hits filed as inhibitors; 420,000 tested, 12% active; also: nearly all actives have a fitted effect of over 55% in size
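Chicken DT40 Tdp1-/- cells complemented with human TDP1, 400 cells/well, exposed to compounds plus 20 nM camptothecin for at least 48 h at 37 C; viability read as ATP content by CellTiter-Glo luminescence.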
DRD3 agonist – D3 dopamine receptor (human) agonism | P35462 | D3R DiscoveRx beta-arrestin cells, luminescence, 90 min | max activation, % | 410,000 tested, 0.58% active | AID 652048; in the data active = max activation above about 30%
Target sequence (P35462 whole entry, looked up): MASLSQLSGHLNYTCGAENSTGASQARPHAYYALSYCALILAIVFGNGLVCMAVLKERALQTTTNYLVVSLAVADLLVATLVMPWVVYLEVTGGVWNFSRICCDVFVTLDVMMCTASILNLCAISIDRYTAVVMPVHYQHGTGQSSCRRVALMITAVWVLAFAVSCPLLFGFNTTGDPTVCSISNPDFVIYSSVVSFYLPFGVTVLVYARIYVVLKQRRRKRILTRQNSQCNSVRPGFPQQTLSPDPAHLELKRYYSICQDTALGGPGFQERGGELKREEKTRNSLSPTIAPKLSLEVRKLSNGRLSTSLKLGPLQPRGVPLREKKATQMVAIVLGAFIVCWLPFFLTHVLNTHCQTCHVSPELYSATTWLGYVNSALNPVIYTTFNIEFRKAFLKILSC
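Agonist mode: compounds and dopamine controls were applied to plated cells for 90 min at 37 degrees C after an overnight attachment at 1500 cells/well. Luminescent read-out followed 30 - 60 minutes at room temperature with DiscoveRx detection reagent.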
DRD3 antagonist – D3 dopamine receptor (human) antagonism. P35462. D3R cells, DiscoveRx beta-arrestin luminescence, antagonist mode; active compounds read low. AID 652054. 360,000 tested, 2.5% active. max response, negative = inhibition, %; in the data active = max response below about -50%; inconclusive = no clear call, values can overlap the other calls
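Cells plated overnight at 1500 cells/well, then exposed to library compounds with dopamine controls for 90 minutes at 37 degrees C. DiscoveRx reagent added for 30–60 minutes at room temperature; luminescence read, quantitative HTS format.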
IL1B secr inh – blocks inflammasome-driven IL-1 beta release; THP-1 LPS/ATP IL-1B secretion, AlphaLISA, 16 h; active compounds read low; AID 743279; 360,000 tested, 4.7% active; activity change, % at 57.5 µM; in the data active = activity change below about -50%; inconclusive = mostly about -30% to -49%
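Secreted IL-1B measured by AlphaLISA bead assay after 16 h compound exposure of THP-1 cells; compounds (final up to 57.5 uM) added 1 h before LPS (250 ng/mL) and ATP (1.25 mM) stimulation; lower signal means less secretion.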
TDP1 cell noCPT – qHTS for Inhibitors of human tyrosyl-DNA phosphodiesterase 1 (TDP1): qHTS in cells in absence of CPT. Potency, µM (top dose mostly 46.2 µM), hits mostly inhibitors. DT40 Tdp1-/- hTDP1 cells, no CPT, ATP luminescence, 48 h. 420,000 tested, 15% active. AID 686978, 2013; also: nearly all actives have a fitted effect of over 55% in size
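Readout: luminescence from CellTiter-Glo after 30 min in the dark at RT. Cells: DT40 Tdp1-/- with stable hTDP1, 400/well. Exposure: compounds alone, ≥48 hr, 37 °C.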
ClpP mod – qHTS Assay for Activators of ClpP. ATP-dependent Clp protease proteolytic subunit (Bacillus subtilis (strain 168)), P80244. purified B. subtilis ClpP, FRET peptide cleavage, 20 min. Potency, µM (highest dose often 57.5 µM). 340,000 tested, 1.9% active. AID 651965, 2013; active = well fitted falling curve with a large enough effect; inconclusive = small, poorly fitted or top-dose-only effect; inactive = no such curve, though single readings can be large or run the other way; also: the source files actives as falling curves though it sought activators and does not explain the sign; nearly all actives have a fitted effect of over 65% in size
Target sequence (P80244 whole entry, looked up): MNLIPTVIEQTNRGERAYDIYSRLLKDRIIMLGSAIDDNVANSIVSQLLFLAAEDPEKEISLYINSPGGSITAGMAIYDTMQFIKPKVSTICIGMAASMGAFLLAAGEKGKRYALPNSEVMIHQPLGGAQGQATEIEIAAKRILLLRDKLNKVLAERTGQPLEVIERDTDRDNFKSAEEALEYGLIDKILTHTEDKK
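Purified B. subtilis ClpP, 10 microg/mL final in Tris/HCl pH8 with KCl, BSA, glycerol and Tween-20, cleaved an Abz/nitrotyrosine-quenched decapeptide. Fluorescence (ex 320, em 430) was read at 0 and 20 min at room temperature. Delta was normalized to 5.8 microM ADEP and DMSO/no-enzyme controls.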
Each line names hits and unclear results; the compound was inactive in the other large screens. Unless noted, calls follow the shape of the dose curve; as a rule, active = well fitted inhibition curve with a large enough effect; inconclusive = small, poorly fitted or top-dose-only effect; inactive = flat fitted curve, though single readings scatter.

O=C(CCCn1c(=O)c2sccc2n(Cc2ccc(F)cc2Cl)c1=O)NCc1ccc2c(c1)OCO2	none (no result: DRD3 antagonist, IL1B secr inh)
COc1cccc(CNC(=O)C2CCCCN2S(=O)(=O)c2ccc(F)cc2)c1 (configuration not stated)	TDP1 cell CPT inconclusive, TDP1 cell noCPT inconclusive (no result: DRD3 antagonist, IL1B secr inh)
COC(=O)Sc1nc(N2CCOCC2)c2c(c1C#N)CC(C)(C)OC2	TDP1 cell CPT 26µM, DRD3 antagonist -57, TDP1 cell noCPT inconclusive
CCN(CC)CCN(C(=O)c1ccco1)c1nc2ccc(F)cc2s1	none (no result: DRD3 antagonist, IL1B secr inh)
O=C(N[C@@H](Cc1ccccc1)C(=O)CCl)OCc1ccccc1	TDP1 cell CPT 2.3µM, DRD3 antagonist -94, IL1B secr inh -111, TDP1 cell noCPT 2.3µM
Cc1ccc(-c2nnc(N3CCN(C(=O)c4ccco4)CC3)c3ccccc23)cc1	TDP1 cell CPT 21µM, IL1B secr inh -63, TDP1 cell noCPT inconclusive
O=C(CSc1nccn1C1CCCC1)Nc1ccc(C(F)(F)F)cc1	TDP1 cell CPT inconclusive, TDP1 cell noCPT inconclusive (no result: DRD3 antagonist, IL1B secr inh)
O=C(CN1C(=O)CCc2cc(S(=O)(=O)N3CCCCC3)ccc21)NCc1ccc(Cl)cc1	TDP1 cell CPT 21µM, TDP1 cell noCPT 15µM (no result: DRD3 antagonist, IL1B secr inh)
Nc1n[nH]c(N)c1N=Nc1cccc(C(F)(F)F)c1	none
CN(C)C(=S)N=c1ssc(=S)n1Cc1ccccc1	TDP1 cell CPT 2.6µM, TDP1 cell noCPT 3.7µM
COc1ccccc1CN(C)C(=O)c1cccc(S(=O)(=O)N2CCCC2)c1	TDP1 cell CPT inconclusive
CCCCCCCCC1=NCCc2c1[nH]c1ccccc21	TDP1 cell CPT inconclusive, IL1B secr inh -94, TDP1 cell noCPT 21µM (no result: ClpP mod)
CC1=C(C(=O)Nc2ccc(Cl)cc2)C(c2ccc(C(F)(F)F)cc2)n2nnnc2N1 (configuration not stated)	none (no result: TDP1 cell CPT, DRD3 antagonist, IL1B secr inh, TDP1 cell noCPT)
CCOC(=O)c1ccccc1NC(=O)COC(=O)C1CCN(S(=O)(=O)c2ccccc2C(=O)OC)CC1	none
Cc1cccc(N(CC(=O)NCCSCc2ccccc2)S(=O)(=O)c2ccccc2)c1C	TDP1 cell CPT 23µM, TDP1 cell noCPT inconclusive (no result: DRD3 antagonist, IL1B secr inh)
Clc1ncc(Cn2cccn2)s1	none
COc1ccc(CC(=O)n2[nH]c(=O)cc(C)c2=O)cc1OC	TDP1 cell CPT inconclusive, TDP1 cell noCPT 18.4µM (no result: IL1B secr inh, ClpP mod)
O=c1c(-c2ccc(F)cc2)nc2cnc(Nc3ccccc3)nc2n1C1CC1	none (no result: DRD3 agonist, DRD3 antagonist, IL1B secr inh, ClpP mod)
COc1ccc(-c2nc(Cn3c(SCc4ccc(C)cc4)nc4ccncc43)c(C)o2)cc1OC	TDP1 cell CPT inconclusive, TDP1 cell noCPT inconclusive, ClpP mod inconclusive
Cc1cccc(C)c1NC(=O)Cn1c(=O)n(CCC(=O)NCc2ccccc2Cl)c(=O)c2sccc21	none (no result: DRD3 antagonist, IL1B secr inh)
O=C(COc1ccccc1)N1CCN(c2nnc(-c3ccccc3)c3ccccc23)CC1	TDP1 cell CPT 13µM, TDP1 cell noCPT 16µM
CCCS(=O)(=O)NC(=O)C1(C)CCCN(C(=O)c2oc3ccccc3c2C)C1 (configuration not stated)	none
O=C(NCC(O)c1ccc([N+](=O)[O-])cc1)c1cccc(S(=O)(=O)N2CCCC2)c1 (configuration not stated)	none (no result: ClpP mod)
Nn1c(SCC(=O)N2CCCC2)nnc1C1CCCCC1	none
CCOc1ccc(OCC(O)CN2CCc3ccccc3C2)cc1 (configuration not stated)	DRD3 antagonist -98, TDP1 cell noCPT inconclusive
CCNC(=O)c1c(NC(=O)c2cc(-c3cc(C)cc(C)c3O)n[nH]2)sc2c1CCCC2	TDP1 cell CPT inconclusive, TDP1 cell noCPT 5.8µM (no result: ClpP mod)
CN(C(=O)c1ccc(OC2CCN(S(=O)(=O)N(C)C)CC2)cc1)C1CCCCC1	TDP1 cell CPT 21µM, TDP1 cell noCPT inconclusive
COc1cccc(NC(=O)CCCn2c(=O)c3cccn3c3cccnc32)c1	TDP1 cell CPT inconclusive, TDP1 cell noCPT 21µM, ClpP mod inconclusive (no result: DRD3 antagonist, IL1B secr inh)
CCC1(C)Cc2ccccc2-c2nc(NCCO)n(-c3ccccc3)c(=O)c21 (configuration not stated)	TDP1 cell CPT 4.1µM, TDP1 cell noCPT 4.6µM
CC1(C)CC2CC(C)(CN2C(=O)c2cc(-c3ccccc3O)on2)C1 (configuration not stated)	TDP1 cell CPT inconclusive, TDP1 cell noCPT 13µM
O=C(Cc1cccc(NC(=O)C2CCCN(C(=O)C3CC3)C2)c1)Nc1ccc(C(=O)N2CCOCC2)cc1 (configuration not stated)	none
COc1ccc(NS(=O)(=O)c2cc(NC(=O)C3CC3)ccc2N2CCOCC2)cc1	none
CCCNC(=O)C(=O)NCC(c1ccc2c(c1)OCO2)N1CCN(c2ccc(F)cc2)CC1 (configuration not stated)	TDP1 cell CPT inconclusive, TDP1 cell noCPT inconclusive
O=C1CCC(NC(=O)c2ccccc2)C(=O)N1 (configuration not stated)	none (no result: ClpP mod)
N#Cc1c(-c2ccccc2)nc(N2CCN(Cc3ccccc3)CC2)[nH]c1=O	none (no result: ClpP mod)
CN(C)C(=O)c1nc2ccc(Cl)cn2c1CN1CCCC(OCc2cccnc2)C1 (configuration not stated)	none
Cc1c(Cl)cnc(NC(=O)CSc2n[nH]c(N)n2)c1Cl	none
COc1ccc(C2CC(=O)c3c(O)cc(O)cc3O2)c(CC=C(C)C)c1OC (configuration not stated)	TDP1 cell CPT 23µM, TDP1 cell noCPT inconclusive
O=C(CSCc1nc2ccccc2[nH]1)N1CCN(c2ccc(F)cc2)CC1	TDP1 cell CPT 23µM, IL1B secr inh inconclusive, TDP1 cell noCPT 18µM
CCOc1ccc(Cl)cc1-c1cc(C(=O)Nc2cc(OC)ccc2OC)[nH]n1	TDP1 cell CPT inconclusive, TDP1 cell noCPT 23µM, ClpP mod inconclusive
CCOc1ccccc1OCCCC(=O)N1CCN(S(=O)(=O)c2ccc(Cl)cc2)CC1	TDP1 cell CPT inconclusive, TDP1 cell noCPT 18µM
COC(=O)C1=C(C)NC2=C(C(=O)CC(C)(C)C2)C1c1ccccn1 (configuration not stated)	ClpP mod 28µM
COC(=O)[C@@]1(C)[C@H]2C(=O)N(Cc3ccccc3)C(=O)[C@H]2[C@H]2CN=C(SCC(=O)c3ccccc3)N21	TDP1 cell CPT inconclusive, TDP1 cell noCPT inconclusive
COc1ccccc1C(=O)N1CCN(c2nc3cc(C)cc(C)c3cc2C#N)CC1	TDP1 cell CPT 23µM, TDP1 cell noCPT 21µM
COc1ccc(CN2CCNC(=O)C2CC(=O)N2CCCN(C(C)=O)CC2)cc1OC (configuration not stated)	none
COc1ccc(S(=O)(=O)N2CCC3(CC2)OCCO3)cc1	none (no result: ClpP mod)
